In PubChem BioAssay (EPA / NIEHS):
Activity calls are given as the source filed them. How the source made its calls: active means hit-call score of the fitted dose curve at least 0.9, where 1 is the maximum; inactive means score below 0.9.

Key:
Settings in all cases: mRNA level, 48 h; actives raise or lower the signal
[1] = read-out: ATP-citrate lyase (ACLY), ACLY (gene 47); assay: LTEA_HepaRG_ACLY: Life Technologies and Expression Analysis (LTEA) Assay for ATP-citrate lyase (ACLY) using HepaRG (AID 2283466)
Method in brief: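 Differentiated HepaRG cells exposed 48 h in serum-free induction medium to eight half-log concentrations up to 100 uM in 0.5% DMSO, duplicates. Transcript measured by Fluidigm TaqMan qRT-PCR, normalized to ACTB, GAPDH, POLR2A; bidirectional fit versus DMSO.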

[2] = read-out: Peroxisomal acyl-coenzyme A oxidase 1 (ACOX1) gene, ACOX1 (gene 51); assay: LTEA_HepaRG_ACOX1: Life Technologies and Expression Analysis (LTEA) Assay for Peroxisomal acyl-coenzyme A oxidase 1 (ACOX1) gene using HepaRG (AID 2283467)
Method in brief: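 HepaRG cells, plated 48 h then switched to serum-free induction medium, were exposed in duplicate for 48 h to 8-point half-log concentrations up to 100 uM in 0.5% DMSO. ACOX1 mRNA was measured by qRT-PCR, normalized to ACTB/GAPDH/POLR2A, and fitted bidirectionally versus DMSO.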

[3] = read-out: Alkaline Phosphatase, Placental (ALPP) gene, ALPP (gene 250); assay: LTEA_HepaRG_ALPP: Life Technologies and Expression Analysis (LTEA) Assay for Alkaline Phosphatase, Placental (ALPP) gene using HepaRG (AID 2283468)
Method in brief: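 HepaRG, 48 h plating then 48 h dosing, serum-free induction medium, 0.5% DMSO. 8 conc, half-log, max 100 uM, duplicates. Endpoint: ALPP transcript by qRT-PCR, housekeeping-normalized; gain or loss fitted vs DMSO.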

[4] = read-out: Bcl-2 (BAD) gene, BAD (gene 572); assay: LTEA_HepaRG_BAD: Life Technologies and Expression Analysis (LTEA) Assay for Bcl-2 (BAD) gene using HepaRG (AID 2283469)
Method in brief: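 Differentiated HepaRG cells were exposed in duplicate in 0.5% DMSO for 48 h to eight-point half-log concentrations up to 100 uM. BAD mRNA was measured by Fluidigm TaqMan qRT-PCR, normalized to ACTB, GAPDH and POLR2A, and fitted bidirectionally against DMSO.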

[5] = read-out: Bcl-2 (BAX) gene, BAX (gene 581); assay: LTEA_HepaRG_BAX: Life Technologies and Expression Analysis (LTEA) Assay for Bcl-2 (BAX) gene using HepaRG (AID 2283470)
Method in brief: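 HepaRG (human liver), 48 h exposure, duplicate wells. 8-pt curve, half-log from 100 uM, 0.5% DMSO. BAX transcript by TaqMan qRT-PCR; ACTB/GAPDH/POLR2A normalization; gain or loss vs DMSO baseline.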

[6] = read-out: adenosine kinase (ADK) gene, ADK (gene 132); assay: LTEA_HepaRG_ADK: Life Technologies and Expression Analysis (LTEA) Assay for adenosine kinase (ADK) gene using HepaRG (AID 2283471)
Method in brief: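 Differentiated HepaRG cells dosed 48 h in serum-free induction medium, 0.5% DMSO vehicle, eight half-log concentrations from 100 uM, in duplicate. ADK mRNA by TaqMan qRT-PCR normalised to ACTB, GAPDH, POLR2A; bidirectional fit versus DMSO.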

[7] = read-out: Alpha-fetoprotein (AFP) gene, AFP (gene 174); assay: LTEA_HepaRG_AFP: Life Technologies and Expression Analysis (LTEA) Assay for Alpha-fetoprotein (AFP) gene using HepaRG (AID 2283472)
Method in brief: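 HepaRG, single lot; 48 h post-plating -> serum-free induction medium; cpd 8-pt, 100 uM top, half-log, 0.5% DMSO, duplicate, 48 h. RNA -> qRT-PCR AFP, norm ACTB/GAPDH/POLR2A. Bidirectional fit vs DMSO.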

BCL2L11 (gene 10018) = assay: LTEA_HepaRG_BCL2L11: Life Technologies and Expression Analysis (LTEA) Assay for Bcl-2 (BCL2L11) gene using HepaRG (AID 2283473)
Method in brief: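 Read-out is BCL2L11 transcript level by qRT-PCR, normalized to three housekeeping genes and fitted bidirectionally against 0.5% DMSO vehicle. HepaRG cells received chemicals for 48 h in serum-free induction medium, 100 uM down in half-log dilutions.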

[8] = read-out: Apolipoprotein A-V (APOA5) gene, APOA5 (gene 116519); assay: LTEA_HepaRG_APOA5: Life Technologies and Expression Analysis (LTEA) Assay for Apolipoprotein A-V (APOA5) gene using HepaRG (AID 2283474)
Method in brief: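 Readout is APOA5 transcript level by qRT-PCR on Fluidigm dynamic arrays, normalized to three housekeeping genes. HepaRG cultures received chemicals for 48 h at up to 100 uM (half-log steps, 0.5% DMSO), with gain or loss scored relative to DMSO.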

[9] = read-out: Apoptosis regulator Bcl-2 (Homo sapiens) (UniProt P10415); assay: LTEA_HepaRG_BCL2: Life Technologies and Expression Analysis (LTEA) Assay for Bcl-2 gene using HepaRG (AID 2283475)
Method in brief: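 HepaRG, plated 48 h then switched to serum-free induction medium; dosed 48 h, 8 conc. (max 100 uM, half-log steps), duplicate, 0.5% DMSO. Lysis in RLT, RNA isolated, TaqMan qRT-PCR for BCL2; ACTB/GAPDH/POLR2A normalisation; bidirectional fit vs DMSO.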

[10] = read-out: Bcl-2 (BID) gene, BID (gene 637); assay: LTEA_HepaRG_BID: Life Technologies and Expression Analysis (LTEA) Assay for Bcl-2 (BID) gene using HepaRG (AID 2283476)
Method in brief: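 Transcript levels of BID, measured by qRT-PCR and normalized to three housekeeping genes, were fitted bidirectionally against DMSO controls. Cells were HepaRG, dosed 48 h at up to 100 uM.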

Caspase-3 (Homo sapiens) = Caspase-3 (Homo sapiens) (UniProt P42574); assay: LTEA_HepaRG_CASP3: Life Technologies and Expression Analysis (LTEA) Assay for cysteine-aspartic acid protease (CASP3) using HepaRG (AID 2283477)
Method in brief: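 Read-out is CASP3 mRNA level by TaqMan qRT-PCR in human HepaRG cells after 48 h chemical exposure. Eight half-log concentrations topping at 100 uM were tested in 0.5% DMSO; gain or loss was fitted relative to DMSO.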

[11] = read-out: Cytochrome P450 (CYP24A1), CYP24A1 (gene 1591); assay: LTEA_HepaRG_CYP24A1: Life Technologies and Expression Analysis (LTEA) Assay for Cytochrome P450 (CYP24A1) using HepaRG (AID 2283478)
Method in brief: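 HepaRG, 48 h chemical exposure, 8-pt half-log CRC from 100 uM, 0.5% DMSO vehicle, duplicates. Endpoint: CYP24A1 mRNA by Fluidigm TaqMan qRT-PCR, normalized ACTB/GAPDH/POLR2A; gain/loss fit vs DMSO.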

[12] = read-out: Cytochrome P450 (CYP1A2), CYP1A2 (gene 1544); assay: LTEA_HepaRG_CYP1A2: Life Technologies and Expression Analysis (LTEA) Assay for Cytochrome P450 (CYP1A2) using HepaRG (AID 2283479)
Method in brief: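 CYP1A2 transcript induction or loss, quantified by Fluidigm qRT-PCR against three housekeeping genes, was fitted bidirectionally against 0.5% DMSO controls. Human HepaRG cells received eight half-log concentrations from 100 uM over 48 h.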

[13] = read-out: cysteine-aspartic acid protease (CASP8), CASP8 (gene 841); assay: LTEA_HepaRG_CASP8: Life Technologies and Expression Analysis (LTEA) Assay for cysteine-aspartic acid protease (CASP8) using HepaRG (AID 2283480)
Method in brief: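 Differentiated HepaRG cells in serum-free induction medium, 48 h exposure, eight-point half-log series from 100 uM in 0.5% DMSO, duplicates. CASP8 mRNA by qRT-PCR, normalized to ACTB, GAPDH, POLR2A; bidirectional fit versus DMSO.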

[14] = read-out: Cytochrome P450 (CYP2B6), CYP2B6 (gene 1555); assay: LTEA_HepaRG_CYP2B6: Life Technologies and Expression Analysis (LTEA) Assay for Cytochrome P450 (CYP2B6) using HepaRG (AID 2283481)
Method in brief: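 HepaRG cells plated 48 h, switched to serum-free induction medium, then dosed 48 h (8 points, half-log from 100 uM, 0.5% DMSO). RNA isolated; CYP2B6 expression measured by qRT-PCR; gain or loss fitted relative to DMSO.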

[15] = read-out: Cytochrome P450 2C19 (Homo sapiens) (UniProt P33261); assay: LTEA_HepaRG_CYP2C19: Life Technologies and Expression Analysis (LTEA) Assay for CYP2C19 using HepaRG (AID 2283482)
Method in brief: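 Transcript levels of CYP2C19 were quantified by qRT-PCR after HepaRG cells were treated for 48 hours with test chemicals up to 100 uM (eight half-log concentrations, 0.5% DMSO vehicle). Gain or loss of signal was fitted relative to DMSO.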

CYP2C9 (gene 1559) = assay: LTEA_HepaRG_CYP2C9: Life Technologies and Expression Analysis (LTEA) Assay for CYP2C9 using HepaRG (AID 2283484)
Method in brief: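 Differentiated human HepaRG cells in serum-free induction medium were exposed 48 h to chemicals in 8-point half-log series from 100 uM (0.5% DMSO), in duplicate. CYP2C9 mRNA was measured by qRT-PCR, normalized to ACTB/GAPDH/POLR2A, with bidirectional fitting versus DMSO.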

CYP2E1 (gene 1571) = assay: LTEA_HepaRG_CYP2E1: Life Technologies and Expression Analysis (LTEA) Assay for CYP2E1 using HepaRG (AID 2283485)
Method in brief: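 Human liver line HepaRG, plated 48 h, then serum-free induction medium + chemical x 48 h; 8-pt CRC from 100 uM, half-log, 0.5% DMSO, n=2. Readout: CYP2E1 mRNA qRT-PCR vs ACTB/GAPDH/POLR2A; bidirectional fit vs DMSO.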

Measured: AC50

Sequence of Caspase-3 (Homo sapiens) (P42574 whole entry, looked up): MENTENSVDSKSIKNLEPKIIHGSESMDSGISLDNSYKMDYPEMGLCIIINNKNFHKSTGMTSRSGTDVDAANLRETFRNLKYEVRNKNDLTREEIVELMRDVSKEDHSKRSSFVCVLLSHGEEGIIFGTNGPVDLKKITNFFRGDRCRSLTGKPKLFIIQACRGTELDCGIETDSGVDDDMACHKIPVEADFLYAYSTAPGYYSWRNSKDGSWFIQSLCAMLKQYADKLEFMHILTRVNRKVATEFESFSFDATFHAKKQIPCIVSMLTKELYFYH
Sequence of Cytochrome P450 2C19 (Homo sapiens) (P33261 whole entry, looked up): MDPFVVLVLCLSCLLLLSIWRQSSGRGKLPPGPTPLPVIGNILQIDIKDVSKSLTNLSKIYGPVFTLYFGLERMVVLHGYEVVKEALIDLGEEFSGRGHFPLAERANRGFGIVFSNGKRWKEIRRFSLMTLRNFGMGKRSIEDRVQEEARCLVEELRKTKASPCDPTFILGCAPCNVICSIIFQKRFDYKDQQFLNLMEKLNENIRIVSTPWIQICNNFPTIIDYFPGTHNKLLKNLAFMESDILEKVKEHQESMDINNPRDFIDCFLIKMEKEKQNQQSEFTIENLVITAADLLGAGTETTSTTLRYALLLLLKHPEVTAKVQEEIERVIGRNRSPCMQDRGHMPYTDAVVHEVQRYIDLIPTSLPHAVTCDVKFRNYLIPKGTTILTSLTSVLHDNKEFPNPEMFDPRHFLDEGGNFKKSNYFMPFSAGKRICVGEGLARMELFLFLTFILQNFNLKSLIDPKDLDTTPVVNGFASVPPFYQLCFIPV
Sequence of Apoptosis regulator Bcl-2 (Homo sapiens) (P10415 whole entry, looked up): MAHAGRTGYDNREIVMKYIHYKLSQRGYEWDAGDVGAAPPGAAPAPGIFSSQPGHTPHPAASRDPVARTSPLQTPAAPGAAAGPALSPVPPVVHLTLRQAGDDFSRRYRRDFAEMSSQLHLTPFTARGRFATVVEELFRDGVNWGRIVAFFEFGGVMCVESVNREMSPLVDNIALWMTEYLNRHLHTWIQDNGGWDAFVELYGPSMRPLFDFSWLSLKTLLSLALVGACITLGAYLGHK

Cc1cc(O)ccc1Cl
inactive: all assays above

CCC(C)c1cc([N+](=O)[O-])cc([N+](=O)[O-])c1O (centres undefined)
active: [2] 1.4 µM | [3] 1.58 µM | [5] 7.23 µM | [6] 2.24 µM | [7] 2.35 µM | BCL2L11 (gene 10018) 1.39 µM | [8] 1.58 µM | [9] 12.3 µM | [10] 2.42 µM | [12] 2.66 µM | [13] 4 µM | [14] 1.32 µM | [15] 2.12 µM | CYP2C9 (gene 1559) 1.71 µM | CYP2E1 (gene 1571) 1.22 µM
inactive: [1] | [4] | Caspase-3 (Homo sapiens) | [11]

ClC1=C(Cl)[C@]2(Cl)[C@@H]3[C@H]4C[C@H]([C@@H]5O[C@H]45)[C@@H]3[C@@]1(Cl)C2(Cl)Cl
active: [7] 31.1 µM | [8] 50 µM | [9] 9.92 µM | [14] 1.01 µM | [15] 2.63 µM | CYP2E1 (gene 1571) 22.6 µM
inactive: all other assays above

C[C@]12CCC(=O)C=C1CC[C@@H]1[C@@H]2CC[C@]2(C)C(=O)CC[C@@H]12
active: [1] 88.9 µM | [3] 29.8 µM | [7] 50 µM | [8] 50 µM | [10] 50 µM | [12] 50 µM | [15] 10.4 µM | CYP2E1 (gene 1571) 1.16 µM
inactive: all other assays above

O=C(O)C(F)(F)C(F)(F)C(F)(F)C(F)(F)C(F)(F)F
active: [2] 9.92 µM | [6] 3 µM | Caspase-3 (Homo sapiens) 9.92 µM | [14] 19.6 µM | [15] 5.35 µM | CYP2C9 (gene 1559) 9.92 µM
inactive: all other assays above

CCC(C)(c1ccc(O)cc1)c1ccc(O)cc1
active: [7] 50 µM | [12] 89.2 µM
inactive: all other assays above

Cc1cccc(C)c1N
active: [14] 19.3 µM
inactive: all other assays above

O=C(NC(=O)c1c(F)cccc1F)Nc1cc(Cl)c(OC(F)(F)C(F)F)c(Cl)c1
active: [12] 3.63 µM | CYP2E1 (gene 1571) 11.6 µM
inactive: all other assays above

Clc1ccc(Cl)cc1
inactive: all assays above

C=CC(=O)NCNC(=O)C=C
active: [1] 12.7 µM | CYP2E1 (gene 1571) 50 µM
inactive: all other assays above

CCCN(CCC)N=O
active: [14] 11 µM
inactive: all other assays above

Oc1ccc(Cl)cc1Cl
active: [10] 12.2 µM
not listed: [6]
inactive: all other assays above

CCOP(=S)(OCC)SCSC(C)(C)C
active: [7] 29.5 µM | CYP2E1 (gene 1571) 28.8 µM
inactive: all other assays above

C1CC2OC2CC1C1CO1 (centres undefined)
active: [14] 7.5 µM
inactive: all other assays above

CCSC(=O)N(CC)C1CCCCC1
active: [14] 32.9 µM
inactive: all other assays above
